Compounds with a hit are over-represented: about 3.5% of the library has one in this group of screens.
MITF inh = human MITF inhibition, primary screen | O75030 | AlphaScreen MITF homodimerization, bead proximity signal | inhibition, % at 2.6 µM | hit rate 0.91% among 650,000 | AID 1259374; in the data active = inhibition above about 50%;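 also: 0% = vehicle wells with protein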
FBW7 activator = human FBW7 E3 ligase activation, primary screen; normalized activity (activation), % at 26.1 µM; AlphaScreen FBW7–phospho-cyclin E peptide binding, activator screen; hit rate 0.13% among 650,000; Q969H0; AID 1259310; in the data active = normalized activity above about 1.9%;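 also: purified mutant Fbw7 with reduced substrate affinity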
TEAD-YAP block = TEAD-YAP interaction inhibition; HEK-TIYL cells, TEAD-Gal4/YAP UAS-luciferase luminescence; inhibition, % at 9.12 µM; hit rate 1.4% among 640,000; AID 1259422; in the data active = inhibition above about 32%;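 also: 0% = median of test compound wells and 100% = reference inhibitor wells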
GPR151 ag = activators of human GPR151; Q8TDV0; PathHunter beta-arrestin GPR151 cells, luminescence; activation, % at 11.2 µM; hit rate 1% among 650,000; AID 1508602; in the data active = activation above about 4.9%;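 also: 0% = median of compound wells and 100% = cells with positive control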
Target sequence (Q8TDV0 whole entry, looked up): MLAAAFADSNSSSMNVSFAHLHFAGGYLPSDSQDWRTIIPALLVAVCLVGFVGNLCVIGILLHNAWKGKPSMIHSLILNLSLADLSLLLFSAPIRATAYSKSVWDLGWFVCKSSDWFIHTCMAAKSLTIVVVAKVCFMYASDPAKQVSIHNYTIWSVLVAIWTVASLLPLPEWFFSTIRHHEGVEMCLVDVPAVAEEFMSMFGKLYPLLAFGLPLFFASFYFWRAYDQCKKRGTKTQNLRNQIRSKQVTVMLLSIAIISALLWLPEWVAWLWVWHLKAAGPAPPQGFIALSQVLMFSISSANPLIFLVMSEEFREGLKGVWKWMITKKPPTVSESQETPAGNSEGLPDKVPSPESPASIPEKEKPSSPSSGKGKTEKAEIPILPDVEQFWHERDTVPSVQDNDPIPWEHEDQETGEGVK
GPR151 conf act = confirmation of human GPR151 activators; activation, % at 11.2 µM; shares compounds with GPR151 ag; 6,700 tested, under 10 active; GPR151 PathHunter beta-arrestin cells, luminescence, 90 min; % of EA-reagent control over plate median;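 active = mean percent activation across replicates above the confirmation screen cutoff of 4.91%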
GPR119 ag = GPR119 activation, counter-screen for GPR151 activators; GPR119 PathHunter beta-arrestin cells, luminescence, 90 min; 0 = compound-well median, 100 = enzyme-acceptor control; activation, % at 11.2 µM; shares compounds with GPR151 ag; hit rate 0.3% among 6,700;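 active = mean percent activation in the counterscreen above 29.09%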;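 also: counterscreen on off-target GPR119 to flag nonselective hits from the GPR151 activator screen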
Active calls of the source: *; · = not tested or not shown; ! = repeats disagree.

SMILES	MITF inh	FBW7 activator	TEAD-YAP block	GPR151 ag	GPR151 conf act	GPR119 ag
O=C(NC(=S)Nc1ccccc1C(=O)O)c1cncc(Br)c1	17	0	6	-1	·	·
COc1ccc(S(=O)(=O)NCC2CCCN(CCCC3CCCC3)C2)cc1 (stereo unspecified)	-13	0	4	5.8*	0	3
Cc1cc(OCCNCCO)ccc1C(C)C	4	0	-6	0	·	·
Cc1ccccc1C=Nc1cccc(C(N)=O)c1	2	0	-3	1	·	·
COc1ccccc1N1CCN(C(c2ccc(N(C)C)cc2)c2nnnn2C(C)C)CC1 (stereo unspecified)	8	0	0	5.3*	1	5
O=C(NCc1ccc(F)cc1)C1CCCN(c2c3c(nc4ncnn24)CCC3)C1 (stereo unspecified)	5	0	0	0	·	·
CCOC(=O)C(=O)Nc1ncc(Cl)s1	4	0	11	5.4*	0	6
O=S(=O)(NCC1CCCO1)c1ccc(-c2ccc(Cl)cc2)cc1 (stereo unspecified)	19	0	-1	7.4*	1	-1
Cc1oc(C)c(C(=O)O)c1CSc1ccccc1C(=O)O	5	0	3	1	·	·
Cc1ccc(CN2CCc3nnc(CNC(=O)c4ccccn4)n3CC2)cc1	8	0	11	-1	·	·
O=[N+]([O-])c1ccc(CN2CCSCC2)cc1	48	0	5	1	·	·
CCOc1ccc(C)cc1S(=O)(=O)n1c(C)nc2ccccc21	-3	0	0	7.2*	0	3
C/C(=N\Nc1cc(N2CCOCC2)nc(C)n1)c1cccc([N+](=O)[O-])c1	9	0	-9	5.2*	1	4
CCCOc1ccc(-c2ccc(-c3nc(-c4ccccn4)no3)cc2)cc1	8	0	5	-2	·	·
COc1ccc(/C=N/NC(=O)COc2ccc(Cl)cc2Cl)cc1O	2	0	4	9.4*	0	-1
COCCCNC(=O)c1ccc2c(c1)NC(=O)/C(=C\c1ccc(OC)cc1)S2	-1	0	6	7.2*	0	0
Cc1ccc(OCCN(C)C(=O)C2CCN(c3nc(C)c4ccccc4n3)CC2)cc1	12	2	-1	-1	·	·
Cc1nn(-c2ccccc2)c(Cl)c1/C=C1\SC(=S)NC1=O	4	0	1	5.3*	1	9
Cc1cccc(C(=O)Nc2ncc(S(=O)(=O)c3ccc([N+](=O)[O-])cc3)s2)c1	-4	0	-6	4.9*	0	8
CC1(C)C(c2ccco2)=[N+]([O-])C2(CCCCCC2=O)N1O (stereo unspecified)	-2	0	0	7.7*	0	14
Cc1n[nH]c(=O)nc1N/N=C/c1ccccc1Cl	-1	0	-3	-7	·	·
O=C(Nc1ccccc1C(=O)c1ccccc1)c1ccc(Nc2nc(-c3ccccc3)c3cc(Cl)ccc3n2)cc1	-3	0	-1	8.5*	1	16
O=C(O)/C=C/c1ccc2ccccc2n1	-11	0	-12	0	·	·
COc1cc(NC(=O)CN2CCC(n3nnc4cc(F)ccc43)CC2)cc(OC)c1	-7	0	4	0	·	·
CCc1ccc(C(=O)NC(CC(C)C)C(=O)Nc2cc(C)on2)cc1 (stereo unspecified)	3	0	0	5.3*	0	-1
SMILES	MITF inh	FBW7 activator	TEAD-YAP block	GPR151 ag	GPR151 conf act	GPR119 ag
N#Cc1ccc(NC(=O)N2CCC3(CC2)OCc2ccccc2O3)cc1	-11	0	4	-1	·	·
CCOc1cccc(OCCn2ccnc2)c1	43	0	2	0	·	·
O=C(Nc1ccc(S(=O)(=O)NCc2ccccc2)cc1)N1CCCC1	1	0	1	7.0*	0	15
Cc1nnc(-c2ccccc2)c(=O)n1/N=C/c1ccc2c(c1)OCO2	-9	0	-6	8.1*	0	8
O=C(O)CCN1C(=O)/C(=C\c2ccco2)SC1=S	36	0	-6	11*	-1	8
CCOC(=O)/C(N=Nc1cc(Cl)c(OC)cc1OC)=C(\C)O	-3	0	6	4.9*	1	7
Cc1ccc2nc(N3CCC(C(=O)NC(C)(C)CO)CC3)nc(C)c2c1	6	0	11	1	·	·
COc1ccc(CN2CCN(C(=O)CC(C)C)CC2)c(OC)c1OC	40	0	7	0	·	·
CC1(C)OC(=O)C(=CNC(C(=O)O)c2ccccc2)C(=O)O1 (stereo unspecified)	8	0	-6	3	·	·
O=C(NCc1cccnc1)c1cc(-c2ccc(F)cc2)no1	14	0	-23	5.0*	0	-6
O=C(COc1ccccc1)n1nc(NCc2ccccc2)nc1NCc1ccccc1	4	0	-3	8.8*	0	4
COc1ccc(-c2[nH]nc3c2C(c2c[nH]c4ccccc24)C(C#N)=C(N)O3)cc1OC (stereo unspecified)	29	0	21	6.4*	1	3
Nc1ccc(C(=O)Nc2ccc(N)cc2N)cc1	4	0	9	4	·	·
Oc1c(C(c2ccco2)N2CCN(c3ccc(F)cc3)CC2)sc2ncnn12 (stereo unspecified)	11	0	6	1	·	·
CC(C)Nc1ncnc2c1c(-c1ccccc1)cn2-c1ccc(Br)cc1	1	0	1	5.4*	-1	0
O=C(CCc1nnc2n(Cc3ccc(F)cc3)c(=O)c3ccccc3n12)NC1CCCC1	12	0	18	0	·	·
O=C(N/N=C/c1ccc(C(=O)O)cc1)C(=O)Nc1cccc(Br)c1	1	0	6	9.3*	0	0
Cc1c(C#N)c2nc3c(c(-c4ccccc4)c2n1-c1ccccc1)CCCC3	-1	0	6	6.1*	0	-8
Cc1ccc(-c2nc3ccccc3c(=O)n2NC(=O)c2cccc([N+](=O)[O-])c2)cc1C	-1	0	3	-1	·	·
O=C(NCCCNCCCNC(=O)/C(=N/O)c1ccccc1)/C(=N/O)c1ccccc1	10	0	-6	5.4*	0	4
COc1ccc(C(=O)N2CCN(S(=O)(=O)c3cc4c5c(c3)CCC(=O)N5CCC4)CC2)cc1	2	0	7	5.7*	0	0
Cc1ccc(-n2[nH]c(C)c(C=Nc3cccc(C(=O)O)c3)c2=O)cc1	15	0	-12	5.4*!	0	0
